This is one part of the list. Inconclusive results are not listed. Active and inactive are the calls of the source. The call rests on the fitted dose curve.

The experiment in a line: Cell Viability Secondary Assay for Inhibitors of the Interaction of Thyroid Hormone Receptor and Steroid Receptor Coregulator 2. As to conditions: HepG2 viability, ATP luminescence (CellTiter-Glo), 72 h. An excerpt:
NIH Molecular Libraries Probe Production Network [MLPCN] NIH Chemical Genomics Center [NCGC] MLPCN Grant: DK058080 Assay Provider: R. Kip Guy, St. Jude Children's Research Hospital NCGC Assay Overview: Thyroid receptor (TR) regulates many homeostatic processes including basal metabolism, cardiovascular function, body weight, and lipid trafficking. TR modulators are potential therapeutics for obesity and hyperlipidemias but current thyroid analogs have undesirable side effects, particularly cardiac stimulation. This secondary assay characterized compounds identified in the qHTS for Inhibitors of the Interaction of Thyroid Hormone Receptor and Steroid Receptor Coregulator 2 (PubChem AID 1485). The effect of compounds on the viability of HepG2 cells was assessed by measuring ATP levels.
NCGC Assay Protocol Summary: HepG2 cells were grown to 80% confluence, collected, and cells were dispensed at 500 cells/25 ul/well into 384 well plates (Costar 3712). Following transfer of 100 nL compound (ranging from 2.5 nM to 50 uM), cells were incubated for 72 hours at 37 C and 5% CO2. Following this incubation, plates were equilibrated at ambient temperature for 30 min, 25 ul of CellTiter-Glo (Promega) was added and luminescence was detected by an EnVision (PerkinElmer) reader.
In general terms: In ATP-based viability assays light output follows the ATP content of the culture.
With `CS(=O)(=O)c1ccc(C(=O)OCC(=O)N2CCC(c3ccccc3)CC2)cc1[N+](=O)[O-]`, the Potency was 8.9 µM (active). Consider `O=C(COC(=O)c1cccc([N+](=O)[O-])c1)NC1C2CC3CC(C2)CC1C3` (stereo not drawn), for which the molecule was called inactive. For the molecule `CS(=O)(=O)c1ccc(C(=O)OCC(=O)N2CCNc3ccccc32)cc1[N+](=O)[O-]`, the Potency is 18 µM (active).
